# From PubChem BioAssay AID1259415 (National Center for Advancing Translational Sciences (NCATS), 2018)
# The whole screen tested about 410,000 compounds, of which about 18,000 (4.4%) were called active. Roughly 7% stayed inconclusive and do not appear here. This is one part of a sample in which actives are shown more often than they occur. No stated cut-off is given here; in the data, active means activity change below about -60%; inconclusive means no clear call, values can overlap the other calls; inactive means above about -39%.
# Test: qHTS Assay for inhibitors of the human cytomegalovirus (HCMV)
# Details: HFF cells, HCMV-luciferase reporter, 72 h; at 57.5 µM; hits give low values
# Outline: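 Steps: HFFs plated, 16 h 37C; compounds added; HCMV-luciferase added to MOI 1 PFU/cell; 72 h 37C; OneGlo reagent, 5 min room temperature; luminescence read, normalized to controls.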
# On the % scale 0 is the no-effect control and ±100 the full control effect.
row,Structure (SMILES),"activity change, negative = inhibition"
1,CCCCS(=O)(=O)c1oc(-c2cccs2)nc1S(=O)(=O)c1ccccc1,-108% (active)
2,CC(C)CCOc1ccc(C(=O)C[N+]2(C)CCOCC2)cc1,-4.43% (inactive)
3,O=S(=O)(NCC1CN(S(=O)(=O)c2ccc3c(c2)OCCO3)C1)c1c(F)cccc1F,-3.7% (inactive)
4,Cc1ccc(C(=O)N2c3ncnn3C3(CCCCC3)[C@@H]3CCCC[C@@H]32)cc1,-15.5% (inactive)
5,CC(=NNC(=O)c1ccncc1)c1ccc(Cl)c(Cl)c1,-31% (inactive)
6,Cc1ccc(-n2nc(CO)c(C(=O)NCCc3ccccc3)n2)cc1,18.9% (inactive)
7,COc1cccc(CNc2nc(C(F)(F)F)nc3ccccc23)c1,-73.3% (active)
8,CCOC(=O)c1cccc(NC(=O)c2ccc(F)cc2F)c1,17.1% (inactive)
9,Cc1cc2nnc(SCC(=O)N3CCN(c4ccccc4)CC3)n2c(N)n1,2.88% (inactive)
10,Cc1ccc(C(O)P(=O)(OC(C)C)c2ccc(N(C)C)cc2)cc1 (stereo not given),15.1% (inactive)
11,N#Cc1ccc(CSc2ncccn2)cc1,4.06% (inactive)
12,O=C(NCc1cccnc1)C(=O)NCC(c1cccnc1)N1CCN(c2ccccc2)CC1 (stereo not given),5.63% (inactive)
13,O=S(=O)(c1ccc(Br)cc1)c1nc(-c2ccccc2)oc1NCc1cccnc1,-3.8% (inactive)
14,COc1ccc(S(=O)(=O)c2c(Nc3cccc(Cl)c3)sc(C(=O)c3ccccc3)c2N)cc1,20.4% (inactive)
15,COc1ccc(S(=O)(=O)Nc2cc3c(C(=O)OC(C)C)c(C)oc3c3ccccc23)cc1,4.89% (inactive)
16,CC(=O)c1ccc(NC(=O)CSc2c(C(C)C)cnc3c2c(=O)n(C)c(=O)n3C)cc1,-7.7% (inactive)
17,CCCCc1c(-c2ccc(Br)cc2)ncn1CCc1ccccc1OC,-102% (active)
18,COc1ccc2c(c1)C(C)=CC(C)(C)N2C(=O)Nc1ccccc1,-99.4% (active)
19,CCc1ccc(NC(=O)c2cc(S(=O)(=O)NC3CCCCCC3)ccc2F)cc1,-39.6% (inactive)
20,O=C(NCc1ccc2c(c1)CCN2C(=O)c1ccccc1)c1ccccc1,13.7% (inactive)
21,Cc1ccc2c(O)c(Cc3ccccc3)c(=O)[nH]c2n1,22% (inactive)
22,CCOC(=O)c1cc2c(=O)n3ccccc3nc2n(CC2CCCO2)c1=NC(=O)c1ccccc1F (stereo not given),5.02% (inactive)
23,Cc1ccn2c(Nc3ccc4c(c3)OCCO4)c(-c3ccc(C)s3)nc2c1,10.7% (inactive)
24,COc1ccccc1/C=C/C(=O)OCC(=O)NC1CCCCCC1,-34.6% (inactive)
25,CCOc1ccc(C(=O)c2cn(Cc3ccc(F)cc3)c3ccc(F)cc3c2=O)cc1,-1.76% (inactive)
26,COc1cccc(C(=O)N(Cc2cccc(Cl)c2)Cc2ccco2)c1,-7.17% (inactive)
27,CCOC(=O)c1c(C)[nH]c2c1-c1ccccc1C(=O)C2=O,-99.7% (active)
28,Cc1nc2nc(NCc3cccc(Br)c3)[nH]n2c(=O)c1Cc1ccccc1,-3.03% (inactive)

row,Structure (SMILES),"activity change, negative = inhibition"
1,COc1cc(OC)c2c(c1)OC(=O)CC2c1cc(OC)c(OC)c(OC)c1 (stereo not given),-7.37% (inactive)
2,Cc1ccc(C)c(N2CCN(Cc3nnc(-c4ccccc4)o3)CC2)c1,27.7% (inactive)
3,CN(CCNC(=O)c1cc2c(-c3ccccc3F)nn(C)c2s1)C1CCCCC1,-6.98% (inactive)
4,Cc1ccc(OCC(O)CN2CCN(CC(O)COc3ccc(C)cc3Cl)CC2)c(Cl)c1 (stereo not given),-4.14% (inactive)
5,CCOC(=O)N1CCc2c(sc3c2c(=O)n(Cc2ccccc2)c(=O)n3CC(=O)Nc2cccc(C)c2)C1,-9.95% (inactive)
6,CCOC(=O)C1C(C)C(C(C)(C)C)N(S(=O)(=O)c2ccc(C)cc2)C1c1ccccc1 (stereo not given),-77.2% (active)
7,CCOC(=O)C1(S(=O)(=O)c2ccc(Cl)cc2)CCN(Cc2ccccc2)CC1,-98.6% (active)
8,CC(C)CNc1cccc2c1S(=O)(=O)N[C@H](CC(C)C)CO2,-24.9% (inactive)
9,CCOc1ccc(OCC)c(NC(=O)c2cc(C)nc3c2c(C)nn3-c2cccc(Cl)c2C)c1,5.03% (inactive)
10,Nc1nonc1-n1nnc(C(=O)N/N=C/c2cc(Br)ccc2O)c1CSC1=NCCS1,-103% (active)
11,Cc1ccc(CN2CCNC(=O)C2CC(=O)NCc2csc(C(C)C)n2)cc1 (stereo not given),6.06% (inactive)
12,CCCCCn1c(=O)[nH]c2cc(C(=O)NCCCN3CCCCC3C)ccc2c1=O (stereo not given),-19.8% (inactive)
13,CCN(C(=O)c1cc([N+](=O)[O-])ccc1NCc1cccnc1)c1ccccc1,-61.2% (active)
14,COC(=O)c1ccc(/C=N/OCC(=O)Nc2cc(F)ccc2F)cc1,36.6% (inactive)
15,Cc1ccc(N(Cc2cc(=O)[nH]c3ccccc23)C(=O)CCl)cc1,-101% (active)
16,Cc1ccc(C)c(N2CCN(C(c3ccccc3)c3nnc(-c4ccccc4)o3)CC2)c1 (stereo not given),20.2% (inactive)
17,O=C(CCCn1c(=O)c2cccn2c2cccnc21)NCc1ccc(F)cc1,-18% (inactive)
18,O=C(NCc1ccccc1Cl)c1cccn1-c1nnc(N2CCCCC2)s1,0% (inactive)
19,CN1CCN(S(=O)(=O)c2cccc(C(=O)Nc3cccc(S(N)(=O)=O)c3)c2)CC1,-17.3% (inactive)
20,CC12CCC3C(CCC4CC(=O)CCC43C)C1CC(=NO)C2=O (stereo not given),16.3% (inactive)
21,Cn1ccnc1SCC(=O)Nc1ccc2c(c1)OCCO2,147% (inactive)
22,CCOc1ccc(N(CC)S(=O)(=O)N2CCCC(C(=O)NCc3ccc(Cl)cc3)C2)cc1 (stereo not given),-15.9% (inactive)
23,Cc1nn(CC(=O)O)c(=O)c2cc3cc(F)ccc3n12,31% (inactive)
24,C=C(C)C1CC=C(C)/C(=N\NC(=O)CNc2ccccc2OC)C1 (stereo not given),-21.5% (inactive)
25,CCCc1nn2c(=O)cc(CSCC(=O)Nc3cccc(C)c3)nc2s1,2.89% (inactive)
26,Fc1ccc(CSc2nnc(-c3cc4c(s3)-c3ccccc3CC4)o2)cc1,20.4% (inactive)
27,CCn1cc(C(=O)NCc2ccc(C)cc2)c(=O)c2cc(S(=O)(=O)N3CCc4ccccc4C3)ccc21,7.01% (inactive)
